PrPC surface inh – inhibitors of human cell surface prion protein PrPC; TR-FRET read-out; inhibition, % at 13.8 µM; 370,000 compounds, 0.43% hits; in the data active = inhibition above about 24%
TcdB inh – inhibitors of Clostridioides difficile toxin B glycohydrolase; P18177; TcdB glycohydrolase enzymatic assay, plate reader; inhibition, % at 9.99 µM; 350,000 compounds, 0.24% hits; AID 652162; in the data active = inhibition above about 10%
GDH-TPI counter – counter-screen for M. tuberculosis FBA inhibitors: GDH-TPI coupled enzymes | GDH-TPI coupled enzyme counterscreen, NADH absorbance | inhibition, % at 4.8 µM | 360,000 compounds, 1.2% hits | AID 588335; in the data active = inhibition above about 30%
Mtb FBA inh – inhibits M. tuberculosis FBA enzyme. 360,000 compounds, 2.3% hits. purified M. tuberculosis FBA, fluorescence read-out. inhibition, % at 1 µM; in the data active = inhibition above about 27%
Y pestis TopoI – inhibitors of Yersinia pestis topoisomerase I; Y. pestis Topo-I cleavage product accumulation, plate reader; AID 504884; 360,000 compounds, 0.064% hits; activity, % at 10 µM; in the data active = activity above about 50%, passing the limit was not always enough
Hits are given with their value. The list is not random: actives were taken first. Their share in the collection is about 3.2%.

What do the screens show for `CCOC(=O)c1cc(OC)c2cccc(CN3CCC(C)(C(=O)NCCOC)C3)c2c1` (stereo unspecified)?
GDH-TPI counter: inactive; Mtb FBA inh: 28; Y pestis TopoI: inactive

How did CCC(=O)Nc1ccc2c(c1)C(=O)N(C)C[C@H](OC)[C@H](C)CN(C(=O)CC1CC1)[C@H](C)CO2 do in these assays?
TcdB inh: inactive

What do the screens show for `O=C(Nc1nnc(-c2ccco2)o1)C1CC1`?
PrPC surface inh: inactive; TcdB inh: 10; GDH-TPI counter: inactive; Mtb FBA inh: inactive; Y pestis TopoI: inactive

What do the screens show for `C[C@@H]1CN([C@H](C)CO)C(=O)c2cccc(N(C)C)c2O[C@H]1CN(C)S(=O)(=O)c1cccs1`?
TcdB inh: inactive

Results for CC(=O)c1ccc(N2CCN(C(=O)C3(S(=O)(=O)c4ccc(Cl)cc4)CC3)CC2)cc1 ?
PrPC surface inh: inactive; GDH-TPI counter: 34.0; Mtb FBA inh: inactive; Y pestis TopoI: inactive

How did COc1cc(/C=N/N=C2/C(=O)Nc3ccccc32)ccc1O do in these assays?
PrPC surface inh: inactive; GDH-TPI counter: inactive; Mtb FBA inh: inactive; Y pestis TopoI: inactive

What do the screens show for `Cc1ccc(Cl)cc1C1=CC(=O)C[C@H](c2ccc(F)cc2)C1`?
PrPC surface inh: inactive; TcdB inh: inactive; GDH-TPI counter: inactive; Mtb FBA inh: inactive; Y pestis TopoI: 69.3

How did N#C/C(=C/Nc1ccccc1)c1ccsc1 do in these assays?
PrPC surface inh: inactive; GDH-TPI counter: 34; Mtb FBA inh: inactive; Y pestis TopoI: inactive

How did Cc1ccccc1-c1noc(-c2cccs2)n1 do in these assays?
PrPC surface inh: inactive; TcdB inh: inactive; GDH-TPI counter: inactive; Mtb FBA inh: inactive; Y pestis TopoI: inactive

Results for C[C@@H]1CN([C@H](C)CO)C(=O)Cc2cc(NS(C)(=O)=O)ccc2O[C@@H]1CN(C)C(=O)NC1CCCCC1 ?
TcdB inh: inactive

Results for Cc1ccc(NC(=O)CC2(CC(=O)O)CCCC2)cc1 ?
PrPC surface inh: inactive; TcdB inh: inactive; GDH-TPI counter: inactive; Mtb FBA inh: inactive; Y pestis TopoI: inactive

Results for Nc1nnc(CC(=O)N/N=C/c2ccc(-c3ccc(Cl)cc3Cl)o2)s1 ?
PrPC surface inh: inactive; TcdB inh: inactive; GDH-TPI counter: 38.0; Mtb FBA inh: inactive; Y pestis TopoI: inactive

Results for O=C(CC(=O)c1ccccc1)CS(=O)(=O)c1ccccc1 ?
PrPC surface inh: inactive; TcdB inh: inactive; GDH-TPI counter: 41; Mtb FBA inh: inactive; Y pestis TopoI: inactive

How did O=C(NC[C@H]1CC[C@H]2[C@H](CN2C(=O)CN2CCOCC2)O1)NC1CCCCC1 do in these assays?
TcdB inh: inactive

Results for NS(=O)(=O)c1cccc(NC(=O)c2ccc(NS(=O)(=O)c3cccc([N+](=O)[O-])c3)cc2)c1 ?
PrPC surface inh: inactive; TcdB inh: 12; GDH-TPI counter: inactive; Mtb FBA inh: inactive; Y pestis TopoI: inactive

How did CCN(CC)Cc1c(O)c(Cl)cc2c3c(c(=O)oc12)CCCC3 do in these assays?
PrPC surface inh: inactive; GDH-TPI counter: inactive; Mtb FBA inh: active; Y pestis TopoI: inactive

Results for O=C1OCC/C1=C\c1ccc(O)cc1 ?
PrPC surface inh: inactive; TcdB inh: 21; GDH-TPI counter: inactive; Mtb FBA inh: inactive; Y pestis TopoI: inactive

How did COc1ccc(/C=N/NC(=O)c2ccc[nH]2)cc1 do in these assays?
PrPC surface inh: inactive; TcdB inh: inactive; GDH-TPI counter: 32; Mtb FBA inh: inactive; Y pestis TopoI: inactive

How did Nc1ccc(-c2nc3ccc(C(=O)O)cc3s2)cc1 do in these assays?
PrPC surface inh: inactive; TcdB inh: inactive; GDH-TPI counter: 54; Y pestis TopoI: inactive

Results for O=C(CSc1nnc(-c2ccncc2)o1)N1CCCCCC1 ?
PrPC surface inh: inactive; TcdB inh: 18; GDH-TPI counter: inactive; Mtb FBA inh: inactive; Y pestis TopoI: inactive

What do the screens show for `COc1ccc(-c2nnc(SCC(=O)N3CCCC3)o2)cc1`?
PrPC surface inh: inactive; TcdB inh: inactive; GDH-TPI counter: inactive; Mtb FBA inh: inactive; Y pestis TopoI: inactive

Results for Cc1c(C(=O)/C=C/N(C)C)nnn1-c1ccc(F)c(Cl)c1 ?
PrPC surface inh: inactive; TcdB inh: inactive; GDH-TPI counter: 34.7; Mtb FBA inh: inactive; Y pestis TopoI: inactive

What do the screens show for `O=C(c1ccc2c3c(cccc13)CC2)C1CCCN(C(=O)c2cc[n+]([O-])cc2)C1` (stereo unspecified)?
PrPC surface inh: inactive; TcdB inh: inactive; GDH-TPI counter: inactive; Mtb FBA inh: inactive; Y pestis TopoI: inactive

What do the screens show for `COc1ccc(C(=O)c2ccc(N(C)C)cc2)c(OC)c1`?
PrPC surface inh: inactive; TcdB inh: inactive; GDH-TPI counter: 31; Mtb FBA inh: inactive; Y pestis TopoI: inactive

How did Cc1c(C(=O)/C=C/N(C)C)nnn1-c1ccc(Cl)cc1Cl do in these assays?
PrPC surface inh: inactive; TcdB inh: inactive; GDH-TPI counter: 32.7; Mtb FBA inh: inactive; Y pestis TopoI: inactive

How did O=S(=O)(Nc1nc2ccccc2nc1NCc1ccco1)c1ccccc1 do in these assays?
PrPC surface inh: inactive; GDH-TPI counter: inactive; Mtb FBA inh: inactive; Y pestis TopoI: inactive

Results for NC(=O)CC(NC(=O)c1ccccc1)c1ccc(NCCc2ccc(F)cc2)c([N+](=O)[O-])c1 (stereo unspecified) ?
PrPC surface inh: inactive; TcdB inh: 10; GDH-TPI counter: inactive; Mtb FBA inh: inactive; Y pestis TopoI: inactive

Results for CCN(CC)CCCN(Cc1cc2cc3c(cc2[nH]c1=O)OCO3)C(=S)NCc1ccco1 ?
PrPC surface inh: inactive; TcdB inh: inactive; GDH-TPI counter: inactive; Mtb FBA inh: inactive; Y pestis TopoI: inactive

What do the screens show for `Cc1c(C(=O)N/N=C/c2ccc(O)c(Br)c2)sc(N)c1C#N`?
PrPC surface inh: inactive; GDH-TPI counter: inactive; Mtb FBA inh: inactive; Y pestis TopoI: inactive

What do the screens show for `NC(=O)c1cc2cc(Cl)ccc2oc1=Nc1cccc(C(F)(F)F)c1`?
PrPC surface inh: inactive; TcdB inh: inactive; GDH-TPI counter: inactive; Mtb FBA inh: inactive; Y pestis TopoI: inactive

How did COc1cc(/C=N/Nc2nc3ccccc3o2)cc(OC)c1O do in these assays?
PrPC surface inh: inactive; GDH-TPI counter: 31.2; Mtb FBA inh: inactive; Y pestis TopoI: inactive

What do the screens show for `CC1(C)C=C(c2ccc(C=O)s2)CC(C)(C)N1`?
PrPC surface inh: inactive; GDH-TPI counter: 39.5; Mtb FBA inh: inactive; Y pestis TopoI: inactive

How did CO[C@@H]1CN(C)C(=O)c2cc(NC(=O)Nc3ccc4c(c3)OCO4)ccc2OC[C@H](C)NC[C@H]1C do in these assays?
TcdB inh: inactive

How did CC1=NN(C(N)=S)C(=O)C1N=Nc1c(C)n(C)n(-c2ccccc2)c1=O (stereo unspecified) do in these assays?
PrPC surface inh: inactive; TcdB inh: inactive; GDH-TPI counter: 31; Mtb FBA inh: inactive; Y pestis TopoI: inactive

How did Cc1ccc(-c2c(C(=O)N/N=C/c3cccs3)nnn2-c2nonc2N)cc1 do in these assays?
GDH-TPI counter: inactive; Mtb FBA inh: inactive; Y pestis TopoI: inactive

Results for O=C1CC(c2ccc(F)cc2)CC2=C1C(c1ccc([N+](=O)[O-])o1)Nc1ccccc1N2 (stereo unspecified) ?
PrPC surface inh: inactive; TcdB inh: inactive; GDH-TPI counter: 37.9; Mtb FBA inh: inactive; Y pestis TopoI: inactive

What do the screens show for `CN(C)CCCNC(=O)[C@@H]1[C@@H](CO)[C@@H]2Cn3c(ccc(C4=CCCC4)c3=O)[C@H]1N2Cc1cocn1`?
TcdB inh: inactive

Screens: PubChem, several laboratories
